About 5,100 (32%) of roughly 16,000 compounds were called active. Roughly 25% stayed inconclusive and do not appear here. The list shows a part of the results. Values without a mark were called inactive. Calls come from the whole dose curve; as a rule, active = well fitted curve in the direction sought with a large enough effect; inconclusive = small, poorly fitted or top-dose-only effect, or effect the other way; inactive = no such curve, though single readings can be large or run the other way.
Each compound was assayed against Cytochrome P450 3A4 (Homo sapiens) (UniProt P08684) (assay: Cytochrome panel assay with activity outcomes). Details: recombinant CYP, pro-luciferin dealkylation, luminescence, p450-cyp3a4; series mostly up to 57.1 µM.
% is set by controls: 0 for no effect and ±100 for the full control effect.

Chain of Cytochrome P450 3A4 (Homo sapiens) (P08684 whole entry, looked up): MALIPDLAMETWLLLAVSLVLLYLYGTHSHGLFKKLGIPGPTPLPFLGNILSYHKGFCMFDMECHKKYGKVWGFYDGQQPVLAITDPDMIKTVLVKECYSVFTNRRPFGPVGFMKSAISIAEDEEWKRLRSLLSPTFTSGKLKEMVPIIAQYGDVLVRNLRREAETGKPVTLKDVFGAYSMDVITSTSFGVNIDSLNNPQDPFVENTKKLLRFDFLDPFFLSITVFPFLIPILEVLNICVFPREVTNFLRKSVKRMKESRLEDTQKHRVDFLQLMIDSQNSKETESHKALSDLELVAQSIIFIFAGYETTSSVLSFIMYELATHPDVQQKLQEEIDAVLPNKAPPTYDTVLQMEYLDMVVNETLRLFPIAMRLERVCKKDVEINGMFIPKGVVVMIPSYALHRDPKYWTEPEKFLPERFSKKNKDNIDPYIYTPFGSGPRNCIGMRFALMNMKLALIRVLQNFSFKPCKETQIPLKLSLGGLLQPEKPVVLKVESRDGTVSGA

Structure (SMILES)	AC50	activity, negative = inhibition
CCn1c(CC(=O)Nc2ccc(C)cc2)nnc1SCC(=O)NCCc1ccccc1	10 µM (active)	–
O=C(O)C1C2C=CC(C2)C1C(=O)N1CCN(C/C=C/c2ccccc2)CC1 (stereo unspecified)	inactive	–
COc1cccc(OC)c1/C(O)=C(\C#N)c1nc2ccccc2[nH]1	2 µM (active)	–
O=C(c1ccco1)N1CCN(c2cc(=O)n(C3CCCCC3)c(=O)[nH]2)CC1	inactive	–
Oc1ccccc1-c1cc(-c2ccccc2)no1	inactive	–
Cc1cccc(N/C(N)=N/c2nc(C)cc(C)n2)c1	inactive	–
Cc1ccc(-c2cc(C(=O)NN=C3CCCC3)c3ccccc3n2)cc1	7.94 µM (active)	–
CCOC(=O)C1=C(CSc2nc3ccccc3s2)NC(=O)NC1c1cc(C)ccc1C (stereo unspecified)	4.47 µM (active)	–
O=C1Nc2ccccc2Nc2ncccc21	inactive	–
O=S(=O)(c1ccc(F)cc1)N1CC2CCCN2c2ccc(C(F)(F)F)cc21 (stereo unspecified)	6.31 µM (active)	–
CCOC(=O)c1ccc(NC(=O)C(=O)NCC2CCCO2)cc1 (stereo unspecified)	inactive	–
COc1cccc(C(c2c(C)[nH]n(-c3ccccc3)c2=O)c2c(C)[nH]n(-c3ccccc3)c2=O)c1O	inactive	–
CCOC(=O)c1ccccc1NC(=O)/C(C)=C/C(=O)O	inactive	–
CC(=O)Nc1nonc1NC(=O)c1ccc(C(C)(C)C)cc1	–	-6.73% [at 11.4 µM]
CCN(CC)S(=O)(=O)c1ccc(C(=O)Nc2ncn(Cc3ccccc3)n2)cc1	inactive	–
CCNc1ncc2nc(-c3ccc(Cl)cc3)c(=O)n(C3CC3)c2n1	inactive	–
C=CCN(CC=C)C(=O)C(=O)c1cc(C)n(-c2ccc([N+](=O)[O-])cc2)c1C	2.82 µM (active)	–
CC(=O)C1=C(NC(=O)c2ccc(F)cc2)CC2C1C2(C)C (stereo unspecified)	–	10% [at 2.29 µM]
CC(=O)c1ccc(N2CCC(c3cc(-c4ccc(Cl)cc4Cl)n[nH]3)CC2)c([N+](=O)[O-])c1	12.6 µM (active)	–
O=C(O)c1cscc1Cc1cccs1	–	17.7% [at 11.4 µM]
Cc1ccc(C(=O)N(CN2CCCC2=O)c2ccccc2)cc1C	12.6 µM (active)	–
COc1cccc(-c2cncnc2-n2ccnc2)c1	0.316 µM (active)	–
Cc1cccc2cc(CN(Cc3ccccc3)C(=O)c3cccc(F)c3)c(Cl)nc12	8.91 µM (active)	–

Structure (SMILES)	AC50	activity, negative = inhibition
CCOC(=O)C(CC)(CC)C(=O)/C=C/c1ccc(Br)cc1	inactive	–
Clc1ccccc1-c1nc(-n2ccnc2)c2ccccc2n1	0.501 µM (active)	–
O=C(O)C/C(=C\c1ccccc1)C(=O)O	–	-16.3% [at 11.4 µM]
O=C1c2c(O)cc(O)cc2O[C@@H](c2ccc(O)c(O)c2)[C@H]1O	10 µM (active)	–
N=c1nc(N)nc(N)n1-c1ccc(S(N)(=O)=O)cc1	–	-8.91% [at 11.4 µM]
O=C(/C=C\c1ccc(O)c(O)c1)O[C@@H](Cc1ccc(O)c(O)c1)C(=O)O	inactive	–
Cc1ccc(OCC(=O)Nc2ccccc2-c2ccccc2)cc1	20 µM (active)	–
Cc1cccn2c(=O)c3cc(C(=O)N4COCC4(C)C)n(C)c3nc12	inactive	–
CO[C@]1(NC(=O)CSCC#N)C(=O)N2C(C(=O)O)=C(CSc3nnnn3C)CS[C@H]21	inactive	–
Cc1ccc(CSc2nnc(C(F)(F)F)n2Cc2ccc(F)cc2)cc1	3.16 µM (active)	–
CSc1nnc2c(n1)OC(C)N(C(=O)c1ccccc1)c1ccccc1-2 (stereo unspecified)	inactive	–
COc1ccccc1OCCn1cc(C(=O)c2ccco2)c2ccccc21	3.98 µM (active)	–
Oc1ccc(OCc2ccccc2)cc1	inactive	–
c1ccc(CCNc2nnnn2-c2ccccc2)cc1	–	-3.75% [at 2.29 µM]
N#CC1(Nc2ccc(-c3ccc(NC4(C#N)CCCC4)cc3)cc2)CCCC1	–	-20.9% [at 11.4 µM]
Cc1ccc(OCCNC(=O)c2cncc(Br)c2)cc1C	7.08 µM (active)	–
Cc1ccc(-c2cccc(OC(=O)c3ccccc3F)c2)cc1	inactive	–
Nc1nc(C(=O)O)c(N=Nc2ccccc2)c(=O)[nH]1	–	-12.5% [at 11.4 µM]
N=c1nc(N2CCCCC2)cc(N)n1O	inactive	–
Cc1sc(NC(=O)c2ccccc2)c(C(=O)NCCN(C)C)c1C	inactive	–
Cc1cccc(NC(=O)CSc2nnnn2C)n1	inactive	–
CC1(C)S[C@@H]2[C@H](NC(=O)[C@H](C(=O)O)c3ccsc3)C(=O)N2[C@H]1C(=O)O	inactive	–
COc1ccc(C2/C(=C(/O)c3ccccc3)C(=O)C(=O)N2CC(C)O)c(OC)c1 (stereo unspecified)	inactive	–

Structure (SMILES)	AC50	activity, negative = inhibition
COc1ccc(C2CC(=O)CC(=O)C2n2cncn2)cc1 (stereo unspecified)	2.24 µM (active)	–
COc1ccc(O[C@H]2C=C[C@@H](c3ccccc3)O[C@H]2COC(=O)CC/C(C)=N/O[C@@H]2O[C@H](COC(C)=O)[C@H](OC(C)=O)[C@H](OC(C)=O)[C@H]2OC(C)=O)cc1	5.01 µM (active)	–
O=S(=O)(N/N=C\c1ccc2c(c1)OCO2)c1ccc(Cl)cc1	3.98 µM (active)	–
CC(=O)O[C@@H](C)C[N+](C)(C)C	inactive	–
COc1ccccc1-c1cc(NCc2cccc(C)c2)ncn1	6.31 µM (active)	–
Cc1cccc(CN(C)CCc2ccccn2)c1	inactive	–
COc1ccc(NC(=O)CCOc2ccccc2)cc1	15.8 µM (active)	–
CCn1ccc(C(=O)NC2C(=O)N3C(C(=O)O)=C(C)CSC23)n1 (stereo unspecified)	inactive	–
S=c1[nH]c2cc(Cl)ccc2s1	–	-16.9% [at 2.29 µM]
CCN(CC)CC[n+]1ccc2c(C)c3[nH]c4ccccc4c3c(C)c2c1	–	-16.9% [at 11.4 µM]
COCCn1c(=O)cnc2cnc(Nc3cccc(OC)c3)nc21	15.8 µM (active)	–
Cc1ccc(NC(=O)c2sccc2SCc2cccc(C(F)(F)F)c2)cc1	1 µM (active)	–
COc1ccc(C(=O)N2CCC[C@@]3(CCN(Cc4ccc(C#N)cc4)C3)C2)cc1	10 µM (active)	–
CC(C)(C)C(=O)NC(c1ccc(Cl)cc1)[C@]1(C)C[C@H]1C1CCCCC1 (stereo partly specified)	12.6 µM (active)	–
O=C(O)CCSCc1ccccc1	–	-12.2% [at 11.4 µM]
OCCNc1nc(NCCC2=CCCCC2)nc(N2CCOCC2)n1	inactive	–
CC(=O)Oc1cc(C(F)(F)F)ccc1C(=O)O	–	8.47% [at 25.6 µM]
COCCCNC(=O)C1C2C=CC3(CN(Cc4ccc(C)cc4)C(=O)C13)O2 (stereo unspecified)	7.94 µM (active)	–
CCC/C=C(\CCC)C(NC(=O)OCC(C)C)c1ccc(C(=O)OC)cc1 (stereo unspecified)	12.6 µM (active)	–
CCCN(/C=N/c1sc2c(c1C#N)CCCCC2)CCC	7.94 µM (active)	–
O=C1CCC(c2ccccc2)(c2ccccc2)CC1	–	10.5% [at 11.4 µM]
CC(Cc1ccccc1)C(=O)NCc1ccccn1 (stereo unspecified)	inactive	–
N[C@@H](Cc1cc(CP(=O)(O)O)cc(-c2ccccc2Cl)c1)C(=O)O	inactive	–

Structure (SMILES)	AC50	activity, negative = inhibition
CC(C)(Sc1ccc(CCN(CCCCC2CCCCC2)C(=O)NC2CCCCC2)cc1)C(=O)O	3.98 µM (active)	–
CNC(=S)N1N=C(c2ccc(OC)cc2)CC1c1ccc(N(C)C)cc1 (stereo unspecified)	3.98 µM (active)	–
CC1=NN(c2ccc(F)cc2)C(=O)C1C(c1cccc(O)c1)c1c(C)[nH]n(-c2ccc(F)cc2)c1=O (stereo unspecified)	–	2.16% [at 2.29 µM]
CC(/C=N/NC(=O)Cc1cccs1)=C\c1ccco1	–	1.99% [at 2.29 µM]
COC(=O)C1=C(C)OC(N)=C(C#N)C1C1CCCCC1 (stereo unspecified)	7.08 µM (active)	–
O=C1c2ccccc2C(=O)N1CCSC(=S)N1CCOCC1	inactive	–
C[C@@H]1CCN=C(N)S1	inactive	–
COc1ncnc(NS(=O)(=O)c2ccc(N)cc2)c1OC	inactive	–
CC(C)[C@H](CO)Nc1nc(Nc2ccc(C(=O)O)c(Cl)c2)c2ncn(C(C)C)c2n1	inactive	–
CCc1cccc(C)c1NC(=O)CSc1nc2ccc(N3C(=O)c4ccccc4C3=O)cc2s1	4.47 µM (active)	–
COCc1nnc(NC(=O)CCN2C(=O)c3ccccc3C2=O)s1	inactive	–
COC(=O)c1ccc(NC(=O)c2ccccc2NS(=O)(=O)c2ccccc2)cc1	7.94 µM (active)	–
N[C@@H](C(=O)O)c1ccc(C(=O)O)c(C(=O)O)c1	inactive	–
COc1cc(COc2cc(N)c(Cl)cc2C(=O)CCC2CCN(CCNS(C)(=O)=O)CC2)cc(OC)c1	2 µM (active)	–
COc1ccc(-n2c(=O)c(-c3cccc(F)c3)nc3cncnc32)cc1	20 µM (active)	–
CCOC(=O)CSC1=C(C#N)C(c2sccc2C)C(C(C)=O)=C(C)N1 (stereo unspecified)	–	19% [at 2.29 µM]
COCCCNC(=O)/C=C/c1cccc(Cl)c1	inactive	–
N#Cc1ccc(CN2CCC3(CC2)CCN(C(=O)c2cc(C(F)(F)F)cc(C(F)(F)F)c2)CC3)cc1	inactive	–
Nc1nc(Br)c2c(F)cccc2c1-c1ccc(Cl)cc1	20 µM (active)	–
CS(=O)(=O)Nc1cccc(-c2nc(NCc3cccs3)c3ccccc3n2)c1	3.16 µM (active)	–
COC(=O)c1cc(Br)c(=O)n(CCN2CCCC2)c1	–	8.19% [at 2.29 µM]
O=c1c(-c2cccs2)nc2cnc(N3CCNCC3)nc2n1-c1ccccc1	25.1 µM (active)	–

Reference: PubChem BioAssay AID1851 (National Center for Advancing Translational Sciences (NCATS), 2009)
